Results: PubChem BioAssay (NCI)
This is part of a sample that, as a whole, favours compounds with a hit. Of some 79,000 tested, about 15% had one in any assay. Active and inactive are the calls of the source. Rule as the data show it: active = growth inhibition above about 70%; inactive = the rest.

Legend:
[1] = NCI Yeast Anticancer Drug Screen. Data for the rad52 strain (AID 147);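 also: 0% = growth of vehicle-treated control cultures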; conditions: S. cerevisiae rad52 mutant growth inhibition, active compounds read high
In short: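 Growth of repair-deficient yeast cells was compared between compound-treated and vehicle-treated cultures to give percent inhibition.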

[2] = NCI Yeast Anticancer Drug Screen. Data for the wt1 strain (AID 149);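 also: 0% = growth of vehicle-treated wt1 cultures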; conditions: S. cerevisiae wt1 strain (SPY 50644) growth inhibition, active compounds read high
In short: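 Yeast wt1 strain exposed to compounds; growth inhibition measured relative to vehicle-treated controls.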

[3] = NCI Yeast Anticancer Drug Screen. Data for the rad50EPP+ strain (AID 151);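 also: 0% = growth of vehicle-treated control cultures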; conditions: S. cerevisiae rad50 mutant strain, active compounds read high
In short: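 Measured: growth inhibition of rad50EPP+ yeast. Reference: vehicle-treated controls. Screen uses strains with defined genetic alterations in DNA damage repair or cell cycle control.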

[4] = NCI Yeast Anticancer Drug Screen. Data for the mgt1 strain (AID 153); conditions: S. cerevisiae mgt1 mutant growth inhibition, active compounds read high
In short: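 Compounds were applied to mgt1 mutant yeast, and growth was then compared against vehicle-treated control cultures to give percent inhibition.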

[5] = NCI Yeast Anticancer Drug Screen. Data for the rad50 strain (AID 155);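 also: 0% = growth of vehicle-only cultures of the same strain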; conditions: S. cerevisiae rad50 strain growth inhibition, active compounds read high
In short: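 Yeast carrying a defined DNA repair defect were exposed to test compounds, and growth was compared with vehicle-treated controls to give percent inhibition.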

[6] = NCI Yeast Anticancer Drug Screen. Data for the mec2-1 strain (AID 157); conditions: S. cerevisiae mec2-1 strain, active compounds read high
In short: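 Compounds were applied to mec2-1 yeast cells. Their growth was then compared with that of vehicle-treated cultures to give growth inhibition.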

[7] = NCI Yeast Anticancer Drug Screen. Data for the rad14 strain (AID 159);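 also: 0% = growth of vehicle-treated control cultures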; conditions: S. cerevisiae rad14 strain growth inhibition, active compounds read high
In short: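 Yeast cells carrying a defined DNA-repair defect were exposed to compounds, and growth inhibition was calculated relative to vehicle-treated control cultures.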

[8] = NCI Yeast Anticancer Drug Screen. Data for the sgs1 mgt1 strain (AID 161);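 also: 0% = growth of cultures given vehicle only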; conditions: S. cerevisiae sgs1 mgt1 strain, active compounds read high
In short: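 This yeast growth screen uses a strain with defined DNA-repair lesions; compound-treated growth is compared with vehicle-treated growth.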

[9] = NCI Yeast Anticancer Drug Screen. Data for the CLN2oe strain (AID 163);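 also: 0% = growth of vehicle-only control cultures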; conditions: S. cerevisiae CLN2oe strain, active compounds read high
In short: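 Cells of an engineered yeast line with disturbed cell-cycle regulation are treated with compound. Inhibition of growth is then calculated relative to the vehicle-treated reference.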

[10] = NCI Yeast Anticancer Drug Screen. Data for the cln2 rad14 strain (AID 165);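 also: 0% = growth equal to vehicle treated cultures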; conditions: S. cerevisiae cln2 rad14 strain, active compounds read high
In short: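 Strain: cln2 rad14 yeast, altered in cell cycle control and DNA damage repair. Read-out: growth inhibition vs vehicle.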

[11] = NCI Yeast Anticancer Drug Screen. Data for the bub3 strain (AID 167); conditions: S. cerevisiae bub3 mutant strain, active compounds read high
In short: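 Compounds were applied to a genetically altered yeast strain carrying a cell-cycle control defect. Growth inhibition was scored against vehicle-treated controls.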

[12] = NCI Yeast Anticancer Drug Screen. Data for the wt2 strain (AID 169);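 also: 0% = growth of vehicle-treated yeast cultures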; conditions: S. cerevisiae wt2 strain growth inhibition, active compounds read high
In short: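 Growth of compound-treated yeast is measured and expressed as inhibition relative to vehicle-only controls.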

[13] = NCI Yeast Anticancer Drug Screen. Data for the mlh1 strain (AID 171);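 also: 0% = growth of vehicle-treated control cultures of the same strain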; conditions: S. cerevisiae mlh1 strain growth inhibition, active compounds read high
In short: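 Test agents were incubated with yeast bearing a defined DNA damage repair or cell cycle control alteration; values are growth inhibition normalised to vehicle-treated cultures.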

[14] = NCI Yeast Anticancer Drug Screen. Data for the sgs1 strain (AID 173);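 also: 0% = growth of vehicle-only control cultures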; conditions: S. cerevisiae sgs1 mutant, active compounds read high
In short: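 Strain with an altered DNA repair or cell cycle pathway exposed to compound. Growth then measured. Value = inhibition versus vehicle control.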

[15] = NCI Yeast Anticancer Drug Screen. Data for the mlh1 rad18 strain (AID 175); conditions: S. cerevisiae mlh1 rad18 strain growth inhibition, active compounds read high
In short: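 A repair-deficient yeast strain is exposed to test compound, and growth is scored relative to vehicle-treated controls.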

[16] = NCI Yeast Anticancer Drug Screen. Data for the rad18 strain (AID 177); conditions: S. cerevisiae rad18 mutant growth inhibition, active compounds read high
In short: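 DNA-repair-defective yeast; compound treatment; growth inhibition scored against vehicle.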

[17] = at 5.0 µM (retest, dose inferred, filed as 0.5)
[18] = at 50.0 µM (retest, dose inferred, filed as 5.0)

Measured: growth inhibition

COC(=O)/C=C(/CC(=O)OC)C(=O)OC
inactive: [1]; at 1.2 µM 0% | [1]; at 3.7 µM -1% | [1]; at 11.0 µM -1% | [1]; at 33.0 µM -1% | [1]; at 100.0 µM -2% | [2]; at 1.2 µM -2% | [2]; at 3.7 µM 0% | [2]; at 11.0 µM -1% | [2]; at 33.0 µM -3% | [2]; at 100.0 µM -3% | [3]; at 1.2 µM 2% | [3]; at 3.7 µM -2% | [3]; at 11.0 µM -1% | [3]; at 33.0 µM -1% | [3]; at 100.0 µM -3% | [4]; at 1.2 µM -3% | [4]; at 3.7 µM 0% | [4]; at 11.0 µM 0% | [4]; at 33.0 µM 0% | [4]; at 100.0 µM -3% | [5]; at 1.2 µM 0% | [5]; at 3.7 µM -44% | [5]; [17] 59% | [5]; at 11.0 µM 4% | [5]; at 33.0 µM -4% | [5]; [18] 3% | [5]; at 50.0 µM 16.6% | [5]; at 100.0 µM -4% | [6]; at 1.2 µM -1% | [6]; at 3.7 µM -3% | [6]; [17] 12% | [6]; at 11.0 µM 1% | [6]; at 33.0 µM 0% | [6]; [18] 6% | [6]; at 50.0 µM 9.4% | [6]; at 100.0 µM -3% | [7]; at 1.2 µM 0% | [7]; at 3.7 µM 1% | [7]; at 11.0 µM 2% | [7]; at 33.0 µM 3% | [7]; at 100.0 µM -1% | [8]; [18] 15% | [8]; at 50.0 µM -8.4% | [9]; at 1.2 µM 0% | [9]; at 3.7 µM -4% | [9]; at 11.0 µM 0% | [9]; at 33.0 µM -2% | [9]; at 100.0 µM -2% | [10]; [17] 15% | [10]; [18] -1% | [11]; at 1.2 µM -4% | [11]; at 3.7 µM -3% | [11]; [17] 9% | [11]; at 11.0 µM -2% | [11]; at 33.0 µM -2% | [11]; [18] 15% | [11]; at 50.0 µM -15.2% | [11]; at 100.0 µM -1% | [12]; at 1.2 µM -3% | [12]; at 3.7 µM 8% | [12]; at 11.0 µM 0% | [12]; at 33.0 µM -1% | [12]; at 100.0 µM -1% | [13]; at 1.2 µM -2% | [13]; at 3.7 µM -1% | [13]; at 11.0 µM 0% | [13]; at 33.0 µM 0% | [13]; at 100.0 µM -2% | [14]; at 1.2 µM 0% | [14]; at 3.7 µM 1% | [14]; at 11.0 µM 3% | [14]; at 33.0 µM 2% | [14]; at 100.0 µM 3% | [15]; [17] 33% | [15]; [18] 1% | [15]; at 50.0 µM 10.8% | [16]; at 1.2 µM 3% | [16]; at 3.7 µM 2% | [16]; at 11.0 µM 1% | [16]; at 33.0 µM 1% | [16]; at 100.0 µM -4%
active: [8]; [17] 90% | [10]; at 50.0 µM 77.8%

O=C(Nc1ccc(Cl)cc1)Nc1nnc2nc(C(C(=O)c3cccc([N+](=O)[O-])c3Cl)c3nc4nnc(NC(=O)Nc5ccc(Cl)cc5)n4[nH]c3=O)c(=O)[nH]n12
active: [5]; at 50.0 µM 99.5% | [6]; at 50.0 µM 99.5% | [8]; at 50.0 µM 99% | [10]; at 50.0 µM 99.2% | [11]; at 50.0 µM 99.5% | [15]; at 50.0 µM 99.4%
inactive: [1]; at 1.2 µM 2% | [1]; at 3.7 µM 2% | [1]; at 11.0 µM 2% | [1]; at 33.0 µM 4% | [1]; at 100.0 µM 52% | [2]; at 1.2 µM 1% | [2]; at 3.7 µM 1% | [2]; at 11.0 µM 3% | [2]; at 33.0 µM -1% | [2]; at 100.0 µM 30% | [3]; at 1.2 µM 4% | [3]; at 3.7 µM 5% | [3]; at 11.0 µM 8% | [3]; at 33.0 µM 23% | [3]; at 100.0 µM 29% | [4]; at 1.2 µM 0% | [4]; at 3.7 µM 1% | [4]; at 11.0 µM 0% | [4]; at 33.0 µM 15% | [4]; at 100.0 µM 47% | [5]; at 1.2 µM 1% | [5]; at 3.7 µM 0% | [5]; [17] -12% | [5]; at 11.0 µM 2% | [5]; at 33.0 µM 2% | [5]; [18] 10% | [5]; at 100.0 µM 31% | [6]; at 1.2 µM -4% | [6]; at 3.7 µM -2% | [6]; [17] -2% | [6]; at 11.0 µM -12% | [6]; at 33.0 µM 0% | [6]; [18] 10% | [6]; at 100.0 µM 68% | [7]; at 1.2 µM 0% | [7]; at 3.7 µM -3% | [7]; at 11.0 µM 0% | [7]; at 33.0 µM 1% | [7]; at 100.0 µM 56% | [8]; [17] 2% | [8]; [18] 28% | [9]; at 1.2 µM -6% | [9]; at 3.7 µM -8% | [9]; at 11.0 µM -5% | [9]; at 33.0 µM -12% | [9]; at 100.0 µM 37% | [10]; [17] -8% | [10]; [18] 14% | [11]; at 1.2 µM -5% | [11]; at 3.7 µM -5% | [11]; [17] -22% | [11]; at 11.0 µM -7% | [11]; at 33.0 µM -8% | [11]; [18] 22% | [11]; at 100.0 µM 64% | [12]; at 1.2 µM -1% | [12]; at 3.7 µM -2% | [12]; at 11.0 µM -2% | [12]; at 33.0 µM -2% | [12]; at 100.0 µM 32% | [13]; at 1.2 µM 1% | [13]; at 3.7 µM -2% | [13]; at 11.0 µM 2% | [13]; at 33.0 µM -1% | [13]; at 100.0 µM 35% | [14]; at 1.2 µM -1% | [14]; at 3.7 µM 0% | [14]; at 11.0 µM -2% | [14]; at 33.0 µM 1% | [14]; at 100.0 µM 60% | [15]; [17] -20% | [15]; [18] 55% | [16]; at 1.2 µM -1% | [16]; at 3.7 µM -3% | [16]; at 11.0 µM -12% | [16]; at 33.0 µM -2% | [16]; at 100.0 µM 45%
